According to PubChem BioAssay AID1159580 (chemical genetic matrix, 2015):
“And” between values parts separate entries of the source, which are not always exact repeats. Equal entries are not always repeated. Hit rate of the full screen: of about 5,500 compounds, about 2,000 (36%) were called active. Not shown: some 18% with an inconclusive outcome. No stated cut-off is given here; in the data, active means normalized growth mostly below about 0.91 (no sharp cut-off); inconclusive means no clear call, values can overlap the other calls; inactive means mostly above about 0.92. The list shows a part of the results.

Assay: chemical genetic growth profiling, strain panel (AID 1159580);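 further: tested at 20 µM; growth read once vehicle control cultures reached saturation at 30 °C; 1 = growth at the plate median or of vehicle wells; lower values mean less growth of the strain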
Settings: S. cerevisiae deletion strains, growth OD

Measured: normalized growth

NS(=O)(=O)c1cc2c(cc1Cl)NC(C1CC3C=CC1C3)NS2(=O)=O (stereo unspecified)
inactive: locus YAL013W, strain DEP1, active compounds read low 1 | locus YAL021C, strain ccr4, active compounds read low 1 | locus YAL026C, strain drs2, active compounds read low 0.99 | locus YAL030W, strain snc1, active compounds read low 0.99 | locus YAL040C, strain CLN3, active compounds read low 0.979 | locus YBL061C, strain skt5, active compounds read low 1 | locus YBR009C, strain hhf1, active compounds read low 0.982 | locus YBR021W, strain FUR4, active compounds read low 1.03 | locus YBR023C, strain chs3, active compounds read low 0.991 | locus YBR171W, strain sec66, active compounds read low 0.981 | locus YBR229C, strain ROT2, active compounds read low 0.96 | locus YBR231C, strain swc5, active compounds read low 0.989 | locus YBR279W, strain paf1, active compounds read low 0.996 | locus YCL011C, strain gbp2, active compounds read low 0.989 | locus YCL016C, strain dcc1, active compounds read low 0.995 | locus YCL029C, strain bik1, active compounds read low 0.941 | locus YCL061C, strain MRC1 (second series), active compounds read low 0.99 | locus YCL061C, strain MRC1, active compounds read low 0.991 | locus YCL069W, strain vba3, active compounds read low 0.997 | locus YCR088W, strain abp1, active compounds read low 0.991 | locus YDL005C, strain med2, active compounds read low 0.983 | locus YDL035C, strain GPR1, active compounds read low 1.01 | locus YDL040C, strain nat1, active compounds read low 0.994 | locus YDL074C, strain BRE1, active compounds read low 1.01 | locus YDL101C, strain DUN1, active compounds read low 0.967 | locus YDL134C, strain PPH21, active compounds read low 0.99 | locus YDL185W, strain tfp1, active compounds read low 0.959 | locus YDL192W, strain arf1, active compounds read low 0.992 | locus YDR001C, strain nth1, active compounds read low 0.985 | locus YDR069C, strain doa4, active compounds read low 1.01 | locus YDR101C, strain arx1, active compounds read low 1 | locus YDR137W, strain rgp1, active compounds read low 1.01 | locus YDR150W, strain NUM1, active compounds read low 0.981 and 1 | locus YDR159W, strain sac3, active compounds read low 0.987 | locus YDR162C, strain NBP2, active compounds read low 0.911 | locus YDR195W, strain ref2 0.963 | locus YDR297W, strain sur2, active compounds read low 0.991 | locus YDR318W, strain mcm21, active compounds read low 1.02 | locus YDR334W, strain swr1, active compounds read low 0.995 | locus YDR335W, strain msn5, active compounds read low 0.991 | locus YDR363W, strain ESC2, active compounds read low 0.956 | locus YDR388W, active compounds read low 1 | locus YDR392W, strain spt3, active compounds read low 0.924 | locus YDR502C, strain sam2, active compounds read low 0.978 | locus YEL003W, strain gim4, active compounds read low 0.997 | locus YEL037C, strain rad23, active compounds read low 0.999 | locus YEL061C, strain CIN8 (second series), active compounds read low 0.984 | locus YEL061C, strain CIN8, active compounds read low 0.989 | locus YER002W, strain NOP16, active compounds read low 0.987 | locus YER015W, strain faa2, active compounds read low 0.994 | locus YER016W, strain bim1, active compounds read low 0.994 | locus YER110C, active compounds read low 0.937 | locus YER111C, strain swi4, active compounds read low 0.98 | locus YER155C, strain BEM2 (second series), active compounds read low 0.974 | locus YER155C, strain BEM2, active compounds read low 0.988 | locus YER167W, strain BCK2, active compounds read low 1.04 | locus YFR010W, strain ubp6, active compounds read low 0.988 | locus YGL078C, strain dbp3, active compounds read low 0.986 | locus YGL086W, strain mad1, active compounds read low 1.03 | locus YGL167C, strain pmr1, active compounds read low 0.987 | locus YGL173C, strain kem1, active compounds read low 0.994 | locus YGL227W, strain vid30, active compounds read low 0.978 | locus YGL240W, strain doc1, active compounds read low 0.977 | locus YGL248W, strain PDE1, active compounds read low 0.979 | locus YGL253W, strain hxk2, active compounds read low 0.995 | locus YGR078C, strain PAC10, active compounds read low 1.01 | locus YGR135W, strain pre9, active compounds read low 0.987 | locus YGR229C, strain SMI1, active compounds read low 0.998 | locus YGR252W, strain gcn5, active compounds read low 1.07 | locus YHR013C, strain ard1, active compounds read low 0.962 | locus YHR027C, strain rpn1, active compounds read low 0.993 | locus YHR030C, strain SLT2, active compounds read low 1 and 1.02 | locus YHR079C, strain IRE1 (second series), active compounds read low 1.01 | locus YHR079C, strain IRE1, active compounds read low 1.02 | locus YHR094C, strain hxt1, active compounds read low 0.998 | locus YHR129C, strain ARP1, active compounds read low 0.994 | locus YHR142W, strain chs7, active compounds read low 1 | locus YHR200W, strain rpn10, active compounds read low 0.997 | locus YIL066C, strain RNR3, active compounds read low 0.989 | locus YIL073C, strain SPO22, active compounds read low 1.08 | locus YIL125W, strain kgd1, active compounds read low 0.992 | locus YIR030C, strain dcg1, active compounds read low 0.984 | locus YJL092W, strain hpr5, active compounds read low 0.99 | locus YJL095W, strain BCK1 (second series), active compounds read low 0.99 | locus YJL095W, strain BCK1, active compounds read low 1.01 and 1.06 | locus YJL115W, strain asf1, active compounds read low 0.997 | locus YJL129C, strain trk1, active compounds read low 0.986 | locus YJL134W, strain LCB3, active compounds read low 0.984 | locus YJL154C, strain vps35, active compounds read low 0.988 | locus YJL164C, strain tpk1, active compounds read low 0.997 | locus YJL166W, strain qcr8, active compounds read low 0.997 | locus YJL168C, strain set2, active compounds read low 0.992 | locus YJL187C, strain SWE1 (second series), active compounds read low 0.975 | locus YJL187C, strain SWE1, active compounds read low 0.989 | locus YJR043C, strain POL32, active compounds read low 1.06 | locus YJR066W, strain TOR1, active compounds read low 0.976
